# Compounds with a hit are over-represented: about 1.8% of the library has one in this group of screens.
# Mtb hypoxia rep: Mtb hypoxia fluorescent reporter inhibition; M. tuberculosis hypoxia-regulated fluorescent reporter, fluorescence; fluorescence inhibition, % (test concentration not listed); 0.1% of 300,000 active; AID 1159583; in the data active means fluorescence inhibition mostly above about 23%, no sharp cut-off; inactive means mostly below about 17%
# PfHsp40 yeast: compounds rescuing yeast from Plasmodium falciparum HSP40 toxicity; S. cerevisiae expressing PfHsp40, growth rescue, ATP luminescence; growth rescue, % at 12.5 µM; 0.68% of 340,000 active; AID 504582; in the data active means growth rescue above about 28%, passing the limit was not always enough;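 further: yeast W303a lacking pdr1 and pdr3 grown in galactose medium; growth measured after three days at 30 °C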
# ugtP null kill: kills S. aureus RN4220 lacking UgtP. S. aureus RN4220 ugtP deletion, OD600 growth, 16 h. growth inhibition, % (concentration not given with the values). 0.54% of 330,000 active; in the data active means growth inhibition above about 68%
# RN4220 kill: S. aureus RN4220 growth inhibition; OD600, 16 h; inhibition, % (no concentration beside the values); 0.33% of 330,000 active; AID 1259311; in the data active means inhibition above about 85%
# SSB-PriA inh: K. pneumoniae PriA-SSBct interaction inhibition. AlphaScreen SSBct-PriA binding, biotinylated peptide. inhibition, % at 33 µM. 0.6% of 430,000 active; in the data active means inhibition mostly above about 37%, no sharp cut-off; inactive means mostly below about 20%
# VHR inh abs: inhibitors of human VHR1 phosphatase (DUSP3). AID 1654. inhibition, % at 13.3 µM. P51452. 0.52% of 290,000 active. recombinant VHR phosphatase, pNPP absorbance; in the data active means inhibition above about 50%
# Target sequence (P51452 whole entry, looked up): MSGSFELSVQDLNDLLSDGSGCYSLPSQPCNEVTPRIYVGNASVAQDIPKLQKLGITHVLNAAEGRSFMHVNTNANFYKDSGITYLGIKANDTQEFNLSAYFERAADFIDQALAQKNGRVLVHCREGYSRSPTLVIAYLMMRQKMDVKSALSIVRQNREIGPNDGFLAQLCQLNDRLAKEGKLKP
# Hits are given with their value; – = inactive; ? = inconclusive; · = not tested or not shown.
SMILES,Mtb hypoxia rep,PfHsp40 yeast,ugtP null kill,RN4220 kill,SSB-PriA inh,VHR inh abs
O=C(COCC(=O)Nc1cccc(-c2nc3ccccc3[nH]2)c1)Nc1cccc(-c2nc3ccccc3[nH]2)c1,·,·,·,·,–,·
COc1ccccc1-c1ccc(N2CCN(S(C)(=O)=O)CC2)nn1,·,·,·,·,–,·
O=c1c2cc(Cl)ccc2nc(-c2ccccc2)n1O,–,195,–,–,–,–
O=C(Nc1ccccc1)C1=CC(c2csc3ccccc23)CC(OCCCCO)O1 (stereo unspecified),–,·,–,–,·,·
Cc1cc(C)n(N=Cc2cc([N+](=O)[O-])ccc2O)c(=O)c1,–,·,–,88.9,–,·
Cc1nnsc1C(=O)N1CC(Oc2nc3c(C(F)(F)F)cccc3s2)C1,·,·,·,·,–,·
Cc1ccc(S(=O)(=O)CCC(=O)Nc2cc(C)cc(C)c2)cc1,·,·,·,·,–,·
COc1ccc(C(C)(C)C)cc1NC(=O)COC(=O)c1ccc([N+](=O)[O-])o1,–,532,–,–,–,–
COc1cc2c(cc1OC)/C(=C/C(=O)c1ccccc1)NCC2,–,40.9,–,–,·,–
N#CC1(Nc2cccc(Br)c2)C(=O)Nc2ccccc21 (stereo unspecified),–,–,–,–,–,–
Fc1ccccc1CSc1nnc(-c2cnccn2)n1Cc1ccco1,–,–,–,–,–,–
Cc1ccc(-c2[nH]nc(N)c2N=Nc2cccc(Cl)c2C)cc1,–,–,99,–,–,–
COc1ccc(Cn2c(SCc3ccc(C)cc3)nc3cc(OC)c(OC)cc3c2=N)cc1Cl,–,–,99,100,–,–
Cc1ccc(S(=O)(=O)N2C(c3ccc(Cl)c(Cl)c3)CC=C(C(=O)O)C2c2ccc(Cl)cc2)cc1 (stereo unspecified),–,·,90,–,·,·
CC1(C)CC(CC(=O)NC(=S)Nc2ccc([N+](=O)[O-])cc2)C(=O)O1 (stereo unspecified),·,–,–,–,–,–
FC(F)(F)Oc1ccc(C2NCc3ccccc3-n3cccc32)cc1 (stereo unspecified),–,–,94,–,–,–
COc1cc2c(cc1NC(=O)Nc1ccccc1)oc1ccccc12,–,?,84.2,–,–,–
CCCCCCCCCCS(=O)(=O)N/N=C/c1ccccc1OC,·,–,·,·,·,–
CCN(Cc1ccccc1)S(=O)(=O)c1ccc(C(=O)N(CCCN(C)C)c2nc3cc4c(cc3s2)OCCO4)cc1,–,–,–,–,47,·
CC(=O)c1nn(-c2ccc(Cl)cc2)cc1C(=O)c1ccc(C)cc1,47,·,–,–,–,·
Oc1ccc(C=NNc2ccnc3cc(Cl)ccc23)cc1O,–,·,–,–,47,·
CCOc1cc(C)c(S(=O)(=O)N2CCN(C)CC2)cc1C,·,·,·,·,–,·
COc1ccc(Cl)cc1NC(=O)C(C)OC(=O)Cn1cc(C(F)(F)F)ccc1=O (stereo unspecified),27,–,–,–,–,·
COC(=O)C1=C(NC(=O)c2ccccc2[N+](=O)[O-])CCS1,–,–,–,–,–,–
O=C(CSc1nc2ccccc2s1)N1c2ccccc2Sc2ccc(Cl)cc21,–,–,–,–,–,–
SMILES,Mtb hypoxia rep,PfHsp40 yeast,ugtP null kill,RN4220 kill,SSB-PriA inh,VHR inh abs
O=C(Cc1csc(NC(=O)C2CC2)n1)Nc1nc2ccccc2s1,·,·,·,·,–,·
Cn1cc(CC(=O)NCC2CCCN2c2ccccc2)c2ccccc21 (stereo unspecified),·,·,·,·,39,·
COc1ccc(C2NC(=O)c3ccccc3O2)cc1OC (stereo unspecified),–,–,–,–,–,–
CC1CCN(c2ccc3c(c2)S(=O)(=O)c2ccccc2C3=O)CC1,–,199,–,–,–,·
Oc1c(C(c2ccccn2)N2CCN(c3ccccc3F)CC2)ccc2cccnc12 (stereo unspecified),·,·,·,·,–,·
CN(C)c1nc(N2CCCC2)ncc1NC(=O)COc1ccccc1,·,·,·,·,–,·
S=C(NCc1ccccc1)Nc1ccncc1,–,–,–,–,–,53
Cc1cc(C)nc(N2CCCC(C(=O)NC3CC3)C2)n1 (stereo unspecified),–,–,–,–,–,53
COC(=O)NN=Cc1cc(N=Nc2ccccc2Cl)ccc1O,–,·,–,–,–,·
CCn1cc(Cl)c(C(=O)Nc2ccccc2C(N)=O)n1,–,–,–,–,44.9,–
CC(=O)N1CCN(C(=O)CCNS(=O)(=O)c2ccccc2)CC1,–,–,–,–,–,·
CC(=O)c1cc2ccc(O)cc2oc1=O,·,–,·,·,–,–
Cc1nnc(SCC2=C(C(=O)O)N3C(=O)C(NC(=O)c4cc(F)c(F)cc4Cl)C3SC2)s1 (stereo unspecified),–,–,100,100,–,–
CCN1CCCc2cc(CCNC(=O)Nc3ccccc3)ccc21,·,·,·,·,63,·
CCn1ccc2c(OCc3cccnc3)cccc2c1=O,·,·,·,·,–,·
C=CC(=O)Nc1cccc(N(C)c2ccnc(Nc3ccc(N4CCN(C)CC4)cc3)n2)c1,·,–,·,·,57,·
COc1ccc(CN2CC(=O)N(c3ccc(Cl)cc3)C2=S)cc1OC,–,–,–,–,–,–
O=C(CSc1n[nH]c(-c2ccccn2)n1)N1c2ccccc2Sc2ccccc21,·,·,·,·,–,·
Cc1ccc(S(=O)(=O)N2c3ccccc3OCC2c2ccccc2)cc1 (stereo unspecified),–,–,–,–,–,–
O=c1[nH]c(-c2ccccn2)cc2ccccc12,–,–,–,–,–,–
COc1ccccc1C(=O)NNC(=S)NC(=O)c1sc2ccccc2c1Cl,–,–,–,–,–,–
O=C(CCCc1c[nH]c2ccccc12)NCC1COc2ccccc2O1 (stereo unspecified),–,–,–,–,–,52
Cc1ccccc1C(=O)NNC(=S)NC(=O)c1ccccc1,–,169.4,–,–,–,–
CCc1ccc(S(=O)(=O)N(C(=O)c2ccncc2)c2ccc(OC(=O)c3ccncc3)cc2)cc1,–,234.2,–,–,–,–
CC(C)(C)CC(=O)Nc1ccc2c(c1)C(=O)NCCO2,·,·,·,·,–,·
SMILES,Mtb hypoxia rep,PfHsp40 yeast,ugtP null kill,RN4220 kill,SSB-PriA inh,VHR inh abs
CS(=O)(=O)N1c2ccccc2[C@]2([C@@]34CC5C(=O)NC(Cc6ccccc6)C(=O)N5C3N(S(C)(=O)=O)c3ccccc34)CC3C(=O)NC(Cc4ccccc4)C(=O)N3C12 (stereo partly specified),–,·,–,–,·,·
Oc1c(C(c2ccccn2)N2CCC(Cc3ccccc3)CC2)cc(Cl)c2cccnc12 (stereo unspecified),–,·,88,93,–,–
O=C(C=Cc1ccc(F)cc1)NC(Cc1c[nH]c2ccccc12)C(=O)O (stereo unspecified),–,·,–,–,·,·
Cc1ccc(C(N)=NOC(=O)CCCc2ccccc2)cc1,·,·,·,·,–,·
CCCCN(C)S(=O)(=O)c1ccc(C(=O)Nc2nnc(Cc3cccs3)o2)cc1,·,·,·,·,58,·
CCN(CC)S(=O)(=O)c1ccc(Cl)c(NC(=O)COC(=O)c2ccc([N+](=O)[O-])o2)c1,–,49,–,–,–,–
O=C(NN=Cc1c(F)c(F)c(F)c(F)c1F)c1cccc(S(=O)(=O)N2CCOCC2)c1,·,·,–,–,–,·
COc1cc2c(=O)n(CCC(=O)NCC3CCCO3)c(=O)n(CC(=O)c3ccc(Cl)cc3)c2cc1OC (stereo unspecified),–,–,–,–,–,51
O=c1c2sccc2nc(SCc2nc(-c3ccc(Cl)cc3)no2)n1Cc1ccccc1,·,·,·,·,–,·
C#CCN(C)Cc1ccc(O)c2ncccc12,·,·,·,·,110,·
CCn1c2ccccc2c2cc(CNCCCN3CCOCC3)ccc21,–,–,–,–,–,–
C[C@@H]1CN([C@H](C)CO)C(=O)c2cc(NC(=O)Nc3ccc(F)cc3)ccc2O[C@H]1CN(C)C(=O)Nc1ccc(C(F)(F)F)cc1,–,47,–,–,–,·
CCCCOc1ccc(CSCCN=C(N)N)cc1,–,–,100,–,–,–

# High-throughput results as filed in PubChem BioAssay.
